Data: PubChem BioAssay (NCATS)
Results filed as inconclusive are left out. This is one part of the list. Where a call stands in place of a potency, no number is given. The source made the active and inactive calls. Unless noted, calls follow the shape of the dose curve; as a rule, active = well fitted curve in the direction sought with a large enough effect; inconclusive = small, poorly fitted or top-dose-only effect, or another doubt; inactive = no such curve, though single readings can be large; an effect the other way counts as inactive or inconclusive.

Columns and labels:
[1] = molecular target: DNA repair nuclease/redox regulator APEX1 (Homo sapiens) (UniProt P27695); test: Confirmation qHTS Assay for Inhibitors of the Human Apurinic/apyrimidinic Endonuclease 1 (APE1) (AID 2572);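 also: fluorescence gain from purified APE1 cutting a TAMRA/BHQ-2 THF abasic duplex; nearly all actives have a fitted effect of over 30% in size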
Chain of DNA repair nuclease/redox regulator APEX1 (Homo sapiens) (P27695 whole entry, looked up): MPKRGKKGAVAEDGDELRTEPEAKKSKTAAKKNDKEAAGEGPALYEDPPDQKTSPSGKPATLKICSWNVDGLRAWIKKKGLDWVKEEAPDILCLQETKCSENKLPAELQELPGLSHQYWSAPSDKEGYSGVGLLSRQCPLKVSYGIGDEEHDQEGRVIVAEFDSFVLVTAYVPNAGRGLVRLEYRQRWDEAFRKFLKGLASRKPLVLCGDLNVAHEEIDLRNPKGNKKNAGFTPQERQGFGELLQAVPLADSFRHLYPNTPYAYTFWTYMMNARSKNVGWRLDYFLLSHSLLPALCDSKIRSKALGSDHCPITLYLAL
Method in brief: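 Enzyme and test compound were incubated for 15 min at room temperature, after which a 50 nM (final) double-stranded abasic-site substrate bearing 5'-TAMRA and 3'-BHQ-2 was added. Incision was followed as fluorescence increase over three reads.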

[2] = Cytometric Cell-Based qHTS for Inhibitors of the mTORC1 Signaling Pathway in MEF (Tsc2-/-, p53-/-) Cells (AID 2660);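 also: Tsc2 and p53 null MEFs carrying empty vector with compound for 24 h; percent of cells above a phospho-rpS6 to PI ratio cutoff in each well; series mostly up to about 38 µM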
Method in brief: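 Cells are plated, treated with compound for 24 hrs at 37 degree Celsius, then fixed, blocked and immunostained for phospho-rpS6 Ser235/236. Propidium iodide counterstain follows. Per-well % positive cells is derived from the PI-normalized phospho-S6 signal.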

[3] = High Content Imaging Cell-Based qHTS for Inhibitors of the mTORC1 Signaling Pathway in MEF (Tsc2-/-, p53-/-) Cells (AID 2666);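 also: percent of cells scored positive for phospho-rpS6 Ser235/236 immunostaining by imaging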
Method in brief: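 Cells were plated, dosed with compound after 24 hrs, and incubated another 24 hrs at 37 degree Celsius. Fixed cells were immunostained for phospho-rpS6 Ser235/236 and counterstained, and the normalized signal was scored as % active cells against rapamycin and DMSO controls.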

[4] = High Content Imaging Cell-Based qHTS for Inhibitors of the mTORC1 Signaling Pathway in MEF Cells (AID 2667);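 also: Tsc2-/- p53-/- MEFs stably re-expressing wild-type Tsc2 exposed 24 h; series mostly up to about 38 µM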
Method in brief: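 Immunofluorescence for rpS6 phosphorylation in MEFs of Tsc2-/-, p53-/- background rescued with WT Tsc2. Compound exposure lasted 24 hrs. Inhibition was scored against rapamycin-treated control wells.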

[5] = Cytometry Cell-Based qHTS for Inhibitors of the mTORC1 Signaling Pathway in MEF cells (AID 2668);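 also: Tsc2-/- p53-/- mouse embryonic fibroblasts stably re-expressing wild-type Tsc2; percent cells positive for phospho-rpS6 Ser235/236 relative to propidium iodide stain; series mostly up to about 38 µM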
Method in brief: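 Phospho-rpS6 (Ser235/236) immunofluorescence over PI signal, scored as % positive cells using thresholds from 7.5 nM rapamycin and DMSO wells, after 24 h compound exposure of WT-Tsc2-rescued Tsc2-/-, p53-/- MEFs. PI cell count recorded for viability.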

[6] = Validation screen for inhibitors of Lassa infection (AID 463096; calls by dose curve)
[7] = Validation screen for small molecules that induce DNA re-replication in MCF 10A normal breast cells (AID 463097); also: nearly all actives have a fitted effect of over 60% in size
Method in brief: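 Read-out is Hoechst total nuclear intensity by fluorescence scanning imager, flagging increased high-DNA-content nuclei. Compounds were incubated with MCF 10A cells for 48 hr (37 C, 5% CO2) before 40 min staining.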

[8] = molecular target: Tumor susceptibility gene 101 protein (Homo sapiens) (UniProt Q99816); test: qHTS Validation Assay for Iinhibitors of HIV-1 Budding by Blocking the Interaction of PTAP/TSG101 (AID 485342; calls by dose curve)
Chain of Tumor susceptibility gene 101 protein (Homo sapiens) (Q99816 whole entry, looked up, the tested form may be a part): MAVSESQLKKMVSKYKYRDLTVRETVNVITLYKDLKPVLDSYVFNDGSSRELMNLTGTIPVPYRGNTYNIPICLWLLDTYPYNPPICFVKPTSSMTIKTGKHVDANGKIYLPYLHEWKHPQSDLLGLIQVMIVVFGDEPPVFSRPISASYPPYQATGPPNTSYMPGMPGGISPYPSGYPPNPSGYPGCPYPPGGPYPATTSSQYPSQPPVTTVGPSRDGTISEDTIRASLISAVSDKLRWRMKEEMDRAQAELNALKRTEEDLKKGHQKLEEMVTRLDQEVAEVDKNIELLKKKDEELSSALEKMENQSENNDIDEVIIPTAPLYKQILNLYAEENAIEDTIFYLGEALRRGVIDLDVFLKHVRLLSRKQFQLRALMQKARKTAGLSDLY
Method in brief: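 Fluorescence polarization of 50 nM FITC-PTAP peptide bound to 10 uM Tsg101 binding domain was read after 20 min room-temperature incubation with compounds, in 10 mM HEPES pH 7.5, 0.15 M NaCl, 0.01% Tween 20.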

[9] = qHTS Validation Assay to Find Inhibitors of Chronic Active B-Cell Receptor Signaling (AID 485345; active = well fitted curve in the direction sought with a large enough effect in the main read-out, with a control signal flat, not every such curve was filed as active)
Method in brief: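 Read-out: ratio of filter-corrected green (IkappaBalpha fusion) to red (native) luciferase signal in doxycycline-induced TMD8 cells after 4 h at 37C. Titration spanned 46 uM–3 nM; Data were normalised to basal cells and 10 uM MG-132 wells.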

[10] = molecular target: Beta-2 adrenergic receptor (Homo sapiens) (UniProt P07550); test: qHTS validation assay of beta-arrestin-biased ligands of beta2-adrenergic receptor (AID 485366)
Chain of Beta-2 adrenergic receptor (Homo sapiens) (P07550 whole entry, looked up): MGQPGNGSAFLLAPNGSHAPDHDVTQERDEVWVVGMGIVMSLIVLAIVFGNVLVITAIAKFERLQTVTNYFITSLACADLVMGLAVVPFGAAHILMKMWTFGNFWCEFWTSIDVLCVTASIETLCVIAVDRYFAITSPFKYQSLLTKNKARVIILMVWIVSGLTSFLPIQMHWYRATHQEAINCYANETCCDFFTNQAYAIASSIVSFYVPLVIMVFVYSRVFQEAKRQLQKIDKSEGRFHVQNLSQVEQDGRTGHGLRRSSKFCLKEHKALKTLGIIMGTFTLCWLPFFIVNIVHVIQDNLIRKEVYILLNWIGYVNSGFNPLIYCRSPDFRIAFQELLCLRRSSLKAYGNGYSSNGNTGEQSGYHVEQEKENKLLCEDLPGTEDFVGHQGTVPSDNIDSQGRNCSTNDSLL
Method in brief: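 Values derive from curve-fitted %Activity of a luminescent beta-arrestin recruitment reporter; compounds tested up to 46 microM on Tango cells for 18 hr at 37 degrees C, 5% CO2.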

[11] = molecular target: ATP-dependent 6-phosphofructokinase (Trypanosoma brucei brucei) (UniProt O15648); test: qHTS Validation Assay to Find Inhibitors of T. brucei phosphofructokinase (AID 485368); also: potency is read from the fitted curve at half-maximal effect
Chain of ATP-dependent 6-phosphofructokinase (Trypanosoma brucei brucei) (O15648 whole entry, looked up): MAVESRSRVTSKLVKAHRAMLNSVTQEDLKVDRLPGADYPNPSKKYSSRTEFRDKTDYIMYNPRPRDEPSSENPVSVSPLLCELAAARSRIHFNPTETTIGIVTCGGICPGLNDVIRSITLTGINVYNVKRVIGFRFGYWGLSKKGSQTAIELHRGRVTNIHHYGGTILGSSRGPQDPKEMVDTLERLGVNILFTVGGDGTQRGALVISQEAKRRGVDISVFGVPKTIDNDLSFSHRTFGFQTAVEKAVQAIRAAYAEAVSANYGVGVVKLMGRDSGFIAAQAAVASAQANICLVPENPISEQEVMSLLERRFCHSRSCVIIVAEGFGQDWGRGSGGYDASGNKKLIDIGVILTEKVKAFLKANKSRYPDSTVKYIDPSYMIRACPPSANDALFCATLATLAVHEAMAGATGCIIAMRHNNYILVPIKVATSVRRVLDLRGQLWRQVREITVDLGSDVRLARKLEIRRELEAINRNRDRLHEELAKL
Method in brief: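 Enzyme reaction in triethanolamine buffer pH 8.0 with 5 mM MgCl2, 0.01% Tween20 and 0.1% BSA; PFK 1.25 nM, F6P 0.5 mM, ATP 0.1 mM, 45 min RT. ADP quantified by ADP-Glo.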

[12] = Quantitative high throughput screen for delayed death inhibitors of the malarial parasite plastid, 96 hour incubation (AID 488745); also: series mostly up to about 29 µM; nearly all actives have a fitted effect of over 70% in size
Method in brief: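 Luciferase-expressing P. falciparum in erythrocytes (2% hematocrit, 0.1% parasitemia) incubated with compound for 96 h at 37 C, 5% CO2, in RPMI 1640 with 0.5% Albumax. Growth inhibition read as decreased luminescence.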

[13] = Quantitative high throughput screen for delayed death inhibitors of the malarial parasite plastid, 48 hour incubation (AID 488752); also: nearly all actives have a fitted effect of over 65% in size
Method in brief: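 Erythrocytes infected with firefly luciferase-expressing P. falciparum (2% hematocrit, 0.1% parasitemia) cultured with compound for 48 h at 37 C, 5% CO2, in RPMI 1640/0.5% Albumax. Growth inhibition read as loss of luminescence.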

[14] = molecular target: Thioredoxin reductase 1, cytoplasmic (Rattus norvegicus) (UniProt O89049); test: qHTS Assay for Substrates of Mammalian Selenoprotein Thioredoxin Reductase 1 (TrxR1) (AID 488772);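 also: NADPH fluorescence in the first read after selenite addition and not the 8 min delta; series mostly up to about 57 µM; a drop in NADPH fluorescence below the no-compound background marks a TrxR1 substrate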
Chain of Thioredoxin reductase 1, cytoplasmic (Rattus norvegicus) (O89049 whole entry, looked up): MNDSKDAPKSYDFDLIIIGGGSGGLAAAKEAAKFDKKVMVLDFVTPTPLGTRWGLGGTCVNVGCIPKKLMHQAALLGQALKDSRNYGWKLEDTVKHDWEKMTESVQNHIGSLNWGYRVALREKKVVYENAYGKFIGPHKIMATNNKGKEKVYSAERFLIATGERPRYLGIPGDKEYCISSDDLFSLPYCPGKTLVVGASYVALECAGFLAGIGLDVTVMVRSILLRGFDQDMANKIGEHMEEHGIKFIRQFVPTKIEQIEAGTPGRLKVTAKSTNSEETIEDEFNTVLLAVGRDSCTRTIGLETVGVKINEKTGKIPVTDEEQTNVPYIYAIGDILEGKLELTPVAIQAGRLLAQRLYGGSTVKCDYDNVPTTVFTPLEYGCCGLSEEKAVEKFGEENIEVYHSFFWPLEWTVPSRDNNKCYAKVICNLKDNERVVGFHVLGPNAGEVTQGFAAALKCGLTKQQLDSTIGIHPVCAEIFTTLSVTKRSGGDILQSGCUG
Method in brief: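 Quantitative HTS in Tris-HCl buffer at pH 7.5 with EDTA and Tween-20, using rat TrxR1, 400 uM NADPH and 400 uM selenite (final). A fall in initial NADPH fluorescence relative to background marked substrate behaviour.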

[15] = molecular target: M-phase phosphoprotein 8 (Homo sapiens) (UniProt Q99549); test: qHTS Validation Assay for Inhibitors for MPP8 Chromodomain Interactions with Methylated Histone Tails (AID 488949); also: nearly all actives have a fitted effect of over 55% in size; also: potency is read from the fitted curve at half-maximal effect
Chain of M-phase phosphoprotein 8 (Homo sapiens) (Q99549 whole entry, looked up): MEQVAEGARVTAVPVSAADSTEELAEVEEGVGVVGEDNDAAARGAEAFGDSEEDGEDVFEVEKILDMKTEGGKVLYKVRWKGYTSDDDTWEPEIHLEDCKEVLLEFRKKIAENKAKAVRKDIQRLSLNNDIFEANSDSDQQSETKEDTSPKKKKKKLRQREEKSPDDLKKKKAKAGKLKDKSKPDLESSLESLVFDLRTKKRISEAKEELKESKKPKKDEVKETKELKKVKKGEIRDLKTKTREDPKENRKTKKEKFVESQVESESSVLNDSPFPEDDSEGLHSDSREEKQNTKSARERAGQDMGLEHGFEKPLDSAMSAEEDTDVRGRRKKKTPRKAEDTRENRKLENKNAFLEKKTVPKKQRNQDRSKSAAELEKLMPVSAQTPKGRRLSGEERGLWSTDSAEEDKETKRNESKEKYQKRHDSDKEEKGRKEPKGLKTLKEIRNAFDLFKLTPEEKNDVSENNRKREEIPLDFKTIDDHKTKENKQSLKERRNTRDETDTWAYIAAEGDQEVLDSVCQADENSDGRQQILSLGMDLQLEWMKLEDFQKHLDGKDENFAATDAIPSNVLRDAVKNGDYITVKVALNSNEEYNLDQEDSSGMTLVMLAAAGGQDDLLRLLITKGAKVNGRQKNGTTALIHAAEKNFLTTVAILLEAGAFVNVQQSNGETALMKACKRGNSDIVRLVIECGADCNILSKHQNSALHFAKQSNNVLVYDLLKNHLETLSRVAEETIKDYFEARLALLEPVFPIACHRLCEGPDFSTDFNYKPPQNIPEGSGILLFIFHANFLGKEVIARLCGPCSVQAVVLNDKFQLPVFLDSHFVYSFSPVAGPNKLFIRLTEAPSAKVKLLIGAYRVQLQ
Method in brief: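 AlphaScreen proximity signal from streptavidin donor and Ni-chelate acceptor beads (10 ug/mL each) reported binding of MPP8 to trimethyl-K9 H3(1-18) peptide, both at 50 nM. The complex formed 30 min before a 30 min compound exposure at room temperature, in PBS pH 7.4.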

[16] = molecular target: Chromobox protein homolog 1 (Homo sapiens) (UniProt P83916); test: qHTS Validation Assay for Inhibitors of HP1-beta Chromodomain Interactions with Methylated Histone Tails (AID 488953);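 also: loss of AlphaScreen luminescence from HP1-beta binding biotinylated H3K9me3 peptide; series mostly up to about 110 µM; nearly all actives have a fitted effect of over 50% in size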
Chain of Chromobox protein homolog 1 (Homo sapiens) (P83916 whole entry, looked up): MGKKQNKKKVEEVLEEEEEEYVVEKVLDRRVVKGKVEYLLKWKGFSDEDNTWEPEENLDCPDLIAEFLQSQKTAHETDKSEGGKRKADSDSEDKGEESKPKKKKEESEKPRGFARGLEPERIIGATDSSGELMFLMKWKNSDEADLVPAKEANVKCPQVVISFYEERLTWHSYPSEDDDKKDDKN
Method in brief: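 HP1-beta (50 nM) preformed 30 min with biotinylated H3(1-18)K9me3 peptide (50 nM) in PBS pH 7.4, 0.01% Tween-20. Compounds added for 30 min at room temperature. Complex disruption read by AlphaScreen with streptavidin donor/nickel chelate acceptor beads (10 ug/mL each).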

[17] = molecular target: DNA polymerase III PolC-type (Bacillus subtilis (strain 168)) (UniProt P13267); test: qHTS Validation Assay for the Inhibitors of DNA Replication in Gram-Positive Bacteria (AID 485295);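 also: reconstituted holoenzyme with PolC plus beta clamp SSB and primase; PicoGreen fluorescence of double-stranded DNA made on primed circular M13 template; series mostly up to about 57 µM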
Chain of DNA polymerase III PolC-type (Bacillus subtilis (strain 168)) (P13267 whole entry, looked up): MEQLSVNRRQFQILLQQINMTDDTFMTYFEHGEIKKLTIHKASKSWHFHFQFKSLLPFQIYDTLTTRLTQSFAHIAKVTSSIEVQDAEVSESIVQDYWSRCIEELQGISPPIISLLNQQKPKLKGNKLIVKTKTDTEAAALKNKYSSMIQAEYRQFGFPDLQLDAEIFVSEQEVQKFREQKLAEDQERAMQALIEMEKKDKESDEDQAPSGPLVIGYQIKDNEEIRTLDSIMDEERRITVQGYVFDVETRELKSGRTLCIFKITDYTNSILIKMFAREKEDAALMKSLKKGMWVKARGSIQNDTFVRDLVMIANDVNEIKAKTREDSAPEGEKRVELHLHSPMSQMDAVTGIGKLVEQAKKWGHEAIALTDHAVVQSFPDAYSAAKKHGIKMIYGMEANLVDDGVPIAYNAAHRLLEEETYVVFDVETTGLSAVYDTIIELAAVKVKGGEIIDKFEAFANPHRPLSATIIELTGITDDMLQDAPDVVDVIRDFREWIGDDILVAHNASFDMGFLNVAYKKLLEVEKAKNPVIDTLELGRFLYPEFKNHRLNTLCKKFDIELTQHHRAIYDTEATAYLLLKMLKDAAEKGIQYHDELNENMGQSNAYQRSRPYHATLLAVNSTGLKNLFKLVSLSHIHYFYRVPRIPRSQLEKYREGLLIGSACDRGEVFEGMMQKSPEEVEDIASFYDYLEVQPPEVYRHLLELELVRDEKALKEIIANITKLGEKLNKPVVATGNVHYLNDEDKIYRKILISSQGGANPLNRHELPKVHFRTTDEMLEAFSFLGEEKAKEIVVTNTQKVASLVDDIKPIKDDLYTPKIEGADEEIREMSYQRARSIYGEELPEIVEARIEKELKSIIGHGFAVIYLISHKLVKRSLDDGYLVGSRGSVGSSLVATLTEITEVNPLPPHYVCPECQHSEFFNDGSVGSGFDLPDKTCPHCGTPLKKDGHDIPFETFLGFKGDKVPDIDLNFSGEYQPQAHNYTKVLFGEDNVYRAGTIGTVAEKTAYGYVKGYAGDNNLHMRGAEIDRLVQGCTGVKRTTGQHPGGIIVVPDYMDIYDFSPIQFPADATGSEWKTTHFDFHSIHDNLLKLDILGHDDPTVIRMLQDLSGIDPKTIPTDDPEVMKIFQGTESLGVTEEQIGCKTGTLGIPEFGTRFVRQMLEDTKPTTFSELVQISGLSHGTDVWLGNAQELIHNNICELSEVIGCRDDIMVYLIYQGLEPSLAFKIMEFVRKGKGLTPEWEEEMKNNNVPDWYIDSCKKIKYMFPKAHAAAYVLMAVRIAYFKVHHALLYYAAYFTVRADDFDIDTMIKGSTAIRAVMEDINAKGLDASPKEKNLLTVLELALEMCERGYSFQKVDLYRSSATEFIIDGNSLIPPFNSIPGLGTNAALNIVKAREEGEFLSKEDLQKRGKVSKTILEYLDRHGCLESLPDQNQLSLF
Method in brief: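 Double-stranded DNA product detected by PicoGreen fluorescence after EDTA quench. Compound incubated with B. subtilis holoenzyme (PolC, beta subunit, SSB, primase) before substrate addition; primed replication of M13Gori with dNTPs and NTPs at room temperature; DMSO defines 0% inhibition.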

[18] = molecular target: Thioredoxin reductase 1, cytoplasmic (Rattus norvegicus) (UniProt O89049); test: qHTS Assay for Inhibitors of Mammalian Selenoprotein Thioredoxin Reductase 1 (TrxR1) (AID 488773); settings: Potency: inhibition; also: nearly all actives have a fitted effect of over 40% in size; also: potency is read from the fitted curve at half-maximal effect
Method in brief: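 Steps: enzyme (90 nM) plus NADPH (400 uM final), 5 min at ~22 deg C; compound added, 15 min; selenite (400 uM final) added; fluorescence followed for 8 min. Concentration-response curves derived from the normalized delta values.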

[19] = molecular target: Ubiquitin carboxyl-terminal hydrolase 2 (Homo sapiens) (UniProt O75604); test: qHTS Validation Assay for Inhibitors of Ubiquitin-specific Protease USP2a Using CHOP2 as the Reporter (AID 463106)
Method in brief: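 10nM USP2 core + cpd, 30min RT; add 25nM Ub-CHOP2/25nM substrate; 60min RT; FI 485/531nm. Buffer Tris pH 8.0, CaCl2, BME, CHAPS. Norm. to NEM = 100% inhibition; time-zero read flags fluorescent artifacts.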

[20] = molecular target: Flap endonuclease 1 (Homo sapiens) (UniProt P39748); test: qHTS Validation Assay for the Inhibitors of Human Flap endonuclease 1 (FEN1) (AID 488816)
Chain of Flap endonuclease 1 (Homo sapiens) (P39748 whole entry, looked up): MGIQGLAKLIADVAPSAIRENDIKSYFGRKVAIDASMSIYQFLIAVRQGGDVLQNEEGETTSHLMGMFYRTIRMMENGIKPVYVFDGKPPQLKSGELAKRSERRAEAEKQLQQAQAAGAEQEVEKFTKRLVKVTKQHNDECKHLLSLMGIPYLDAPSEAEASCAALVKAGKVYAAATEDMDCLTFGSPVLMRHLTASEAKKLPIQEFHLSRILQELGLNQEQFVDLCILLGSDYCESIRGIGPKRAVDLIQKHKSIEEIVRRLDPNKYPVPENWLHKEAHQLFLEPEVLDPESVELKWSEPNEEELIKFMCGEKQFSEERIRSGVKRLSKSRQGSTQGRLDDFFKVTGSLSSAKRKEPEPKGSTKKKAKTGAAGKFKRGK
Method in brief: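 Readings taken at 0 and 15 min after starting the reaction with 50 nM (final) substrate supplied the signal. Compounds had first sat with 10 nM FEN1 reagent for 15 min at room temperature. Values come from Hill-equation concentration-response fits.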

Row | SMILES | outcome [1] | Potency [2] | Potency [3] | Potency [4] | Potency [5] | Potency [6] | Potency [7] | outcome [8] | Potency [9] | outcome [10] | Potency [11] | Potency [12] | Potency [13] | outcome [14] | Potency [15] | Potency [16] | Potency [17] | Potency [18] | Potency [19] | Potency [20]
1 | CC(=O)NBr | inactive | – | – | – | – | – | – | – | – | – | – | – | – | – | – | – | – | – | – | –
2 | CCN(CCCl)Cc1ccccc1Br | – | inactive | inactive | inactive | inactive | inactive | inactive | inactive | inactive | inactive | inactive | inactive | inactive | inactive | inactive | inactive | – | – | – | –
3 | NCCc1c[nH]c2ccc(C(N)=O)cc12 | – | inactive | inactive | inactive | inactive | inactive | inactive | inactive | inactive | inactive | inactive | inactive | inactive | inactive | inactive | inactive | inactive | inactive | – | –
4 | C[N+](C)(C)CC#CCOC(=O)Nc1cccc(Cl)c1 | – | inactive | inactive | inactive | inactive | inactive | inactive | inactive | inactive | inactive | inactive | – | – | inactive | inactive | inactive | – | 21.2 µM (active) | – | –
5 | COc1ccc2c(c1)C13CCCCC1C(C2)N(C)CC3 (stereo not drawn) | – | inactive | inactive | inactive | inactive | inactive | inactive | inactive | inactive | inactive | – | – | – | inactive | inactive | inactive | – | – | inactive | inactive
6 | NCC(O)c1cc(O)c(O)cc1F (stereo not drawn) | – | inactive | inactive | inactive | inactive | inactive | inactive | inactive | inactive | inactive | 4.78 µM (active) | inactive | inactive | inactive | 18.9 µM (active) | – | – | – | – | –
7 | CP(=O)(O)C1=CCNCC1 | – | inactive | inactive | inactive | inactive | inactive | inactive | inactive | inactive | inactive | – | inactive | inactive | inactive | inactive | inactive | inactive | – | – | –
8 | NCC(CP(=O)(O)O)c1ccc(Cl)cc1 (stereo not drawn) | – | inactive | inactive | inactive | inactive | inactive | inactive | inactive | – | inactive | inactive | inactive | – | inactive | inactive | inactive | inactive | – | inactive | inactive
9 | Cc1sc2ccccc2c1CC1=NCCN1 | – | inactive | inactive | inactive | inactive | inactive | inactive | inactive | inactive | inactive | inactive | inactive | inactive | inactive | inactive | – | inactive | – | – | –
10 | COc1ccc2[nH]c3c(c2c1)CCNC3 | – | inactive | inactive | inactive | inactive | inactive | inactive | inactive | inactive | inactive | inactive | inactive | – | inactive | inactive | – | inactive | inactive | – | inactive
11 | COc1cc(CC(C)N)c(OC)cc1I (stereo not drawn) | – | inactive | inactive | inactive | inactive | inactive | inactive | inactive | inactive | inactive | inactive | inactive | – | inactive | inactive | – | inactive | – | – | inactive
12 | CCOC(=O)c1ncn2c1[C@@H]1CCCN1C(=O)c1cc(OC)ccc1-2 | – | inactive | inactive | inactive | inactive | inactive | inactive | inactive | inactive | inactive | inactive | inactive | – | inactive | inactive | inactive | – | inactive | inactive | inactive
13 | CCCN(CCC)CCc1ccc(O)c(O)c1 | – | inactive | inactive | inactive | inactive | inactive | inactive | inactive | inactive | inactive | – | inactive | inactive | inactive | inactive | inactive | inactive | inactive | – | inactive
14 | NNC(=O)c1ccc(O)cc1 | – | inactive | inactive | inactive | inactive | inactive | inactive | inactive | – | inactive | – | inactive | inactive | inactive | inactive | inactive | inactive | inactive | inactive | inactive
15 | c1ccc2cc(CC3=NCCN3)ccc2c1 | – | inactive | inactive | inactive | inactive | inactive | inactive | inactive | inactive | inactive | inactive | – | – | inactive | inactive | inactive | – | inactive | – | inactive
16 | CCS(=O)(=O)Nc1cccc(C(=C2CCCCC2)c2cnc[nH]2)c1 | – | inactive | inactive | inactive | inactive | inactive | inactive | inactive | inactive | inactive | inactive | – | – | inactive | inactive | – | inactive | inactive | – | inactive
17 | O=C1C=CC(=O)C=C1 | – | inactive | inactive | inactive | inactive | inactive | inactive | inactive | inactive | inactive | – | inactive | inactive | inactive | inactive | inactive | inactive | – | – | –
